DAX1 inh-1: blocks DAX1 repression of SF-1 activated StAR promoter. HEK293T StAR-luciferase reporter, SF-1/DAX-1 repression relief. inhibition, % at 6.8 µM. 1.1% of 370,000 active;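 active = inhibition above the mean over all tested compounds plus 3 SD, cut at about 3.6% in these data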;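 note: 0% = DAX-1 cells with DMSO and 100% = cells lacking DAX-1 with DMSO; higher inhibition means more luminescence from relief of DAX-1 repression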
ssDAF12 agonist: activates DAF-12 receptor from parasite S. stercoralis | 1% of 370,000 active | activation, % at 6.8 µM | AID 652126 | HEK293 ssDAF-12/GRIP1 lit1-tk-luc reporter, luminescence; % of 3 µM dafachronic acid response;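 active = activation above the mean over all tested compounds plus 3 SD, cut at about 0.9% in these data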;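 note: 0% = DMSO-only wells and 100% = 3 µM delta7-dafachronic acid wells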
hcDAF-12 act: H. contortus DAF-12 activation, primary screen | HEK293 hcDAF-12 lit1-tk-luc reporter, luminescence; 0% DMSO, 100% Δ7-dafachronic acid | activation, % at 6.8 µM | 1.4% of 370,000 active | AID 652067;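 active = activation above the mean of all tested compounds plus 3 SD, cut at about 5.5% in these data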;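 note: 100% = response to 3 µM Δ7-dafachronic acid high control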
DAX1 inh-2: inhibitors of human orphan nuclear receptor DAX1 (NR0B1); AID 504766; P51843; HEK293 Gal4-DAX1 luciferase reporter, luminescence; 0.99% of 340,000 active; inhibition, % at 6.75 µM;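 active = inhibition above the mean over all tested compounds plus 3 SD, cut at about 4.2% in these data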;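 note: 0% = DAX1-transfected cells with DMSO and 100% = empty-vector control cells with DMSO; inhibition shows as a rise in luminescence from relieved DAX1 repression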
AHR act: activates the human aryl hydrocarbon receptor; 2.5% of 320,000 active; AHR-responsive luciferase reporter cells, luminescence; AID 2796; activation, % at 5 µM; in the data active = activation above about 47%;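 note: 0% = vehicle wells and 100% = reference agonist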
Target sequence (P35869 whole entry, looked up): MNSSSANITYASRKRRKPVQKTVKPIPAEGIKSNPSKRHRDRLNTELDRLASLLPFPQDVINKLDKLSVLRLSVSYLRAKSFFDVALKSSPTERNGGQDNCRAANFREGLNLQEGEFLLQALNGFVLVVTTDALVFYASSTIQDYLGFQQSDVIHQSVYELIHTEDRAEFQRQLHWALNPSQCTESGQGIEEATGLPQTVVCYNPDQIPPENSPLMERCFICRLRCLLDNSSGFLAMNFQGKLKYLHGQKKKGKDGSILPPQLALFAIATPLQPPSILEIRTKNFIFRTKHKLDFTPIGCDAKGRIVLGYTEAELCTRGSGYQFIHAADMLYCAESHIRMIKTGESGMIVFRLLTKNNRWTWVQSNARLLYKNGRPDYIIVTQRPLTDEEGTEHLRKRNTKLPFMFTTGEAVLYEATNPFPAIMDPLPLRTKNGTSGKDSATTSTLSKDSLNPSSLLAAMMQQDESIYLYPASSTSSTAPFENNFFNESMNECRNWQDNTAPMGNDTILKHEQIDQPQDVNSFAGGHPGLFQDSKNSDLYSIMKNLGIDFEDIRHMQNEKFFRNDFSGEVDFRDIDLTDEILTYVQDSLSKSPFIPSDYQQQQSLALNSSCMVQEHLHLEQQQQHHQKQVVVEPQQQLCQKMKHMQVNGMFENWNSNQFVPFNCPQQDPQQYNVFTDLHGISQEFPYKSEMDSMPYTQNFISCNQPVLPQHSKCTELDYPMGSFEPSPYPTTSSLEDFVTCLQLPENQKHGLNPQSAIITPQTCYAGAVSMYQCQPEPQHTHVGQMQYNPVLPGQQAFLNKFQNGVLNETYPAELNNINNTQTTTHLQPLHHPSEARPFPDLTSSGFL
hgDAF12 agonist: activates the H. glycines DAF-12 receptor ligand-binding domain; HEK293 GAL4-hgDAF12 UAS-luciferase reporter, agonist luminescence; normalized to butyrate control; activation, % at 6.8 µM; 1.8% of 370,000 active;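 active = activation above a cutoff set at the mean of all screened compounds plus 3 SD, cut at about 10% in these data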;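 note: 0% = DMSO wells and 100% = sodium butyrate wells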
LXRb hcDAF ctr: activates human LXR-beta, counter-screen for hcDAF-12 agonists; HEK293 Gal4-LXR tk-luc reporter, luminescence, 24 h; normalized: DMSO 0%, positive control 100%; AID 743027; activation, % at 6.8 µM; shares compounds with hcDAF-12 act; 3,400 tested, under 10 active;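 active = mean percent activation of the reporter above a cutoff set as the average over tested compounds plus their standard deviation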
hcDAF12 conf: hcDAF-12 agonism, confirmation assay. AID 743032. HEK293 hcDAF-12 lit1-tk-luc reporter, luminescence; % of Δ7-dafachronic acid response. shares compounds with hcDAF-12 act. activation, % at 6.8 µM. 61% of 3,400 active;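 active = mean activation across triplicate tests above the threshold derived from the earlier primary screen, cut at about 5.5% in these data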;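 note: 0% = DMSO only wells and 100% = 3 µM Δ7-dafachronic acid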
An asterisk follows results filed as active. Shown are actives, neighbours in structure and some others; about 5.7% of the full set was active somewhere.

For Cc1cccc(-c2nc(N)nc(N)n2)c1 the results were DAX1 inh-1 1, ssDAF12 agonist -1, hcDAF-12 act 2, DAX1 inh-2 1, AHR act 10 and hgDAF12 agonist 3.
Screening Cc1onc(-c2c(F)cccc2Cl)c1C(=O)N(Cc1ccccc1)C(C)C returned DAX1 inh-1 0, ssDAF12 agonist -1, hcDAF-12 act -1, DAX1 inh-2 1, AHR act -1 and hgDAF12 agonist 1.
`O=c1oc2ccccc2c(Nc2cc3ccccc3cc2O)c1[N+](=O)[O-]` gave DAX1 inh-1 -1, ssDAF12 agonist 1.0*, hcDAF-12 act 8.3*, DAX1 inh-2 -3, AHR act 63*, hgDAF12 agonist 17*, LXRb hcDAF ctr 1 and hcDAF12 conf 14*.
CC(=O)n1cc(C2CC(=O)OC3=C2CC(=O)C(C)(C)C3)c2ccccc21 (stereo not drawn) was read as DAX1 inh-1 0, ssDAF12 agonist 0, hcDAF-12 act 2, DAX1 inh-2 1 and hgDAF12 agonist -1.
Cc1ccc(S(=O)(=O)N(C)C)cc1NC(=O)CN1C(=O)NC2(CCc3ccccc32)C1=O (stereo not drawn) was read as DAX1 inh-1 -1, ssDAF12 agonist -1, hcDAF-12 act 1, DAX1 inh-2 1 and hgDAF12 agonist 2.
`Cc1nnc2c(NC3CCCCC3)nc3ccccc3n12` gave DAX1 inh-1 0, ssDAF12 agonist -1, hcDAF-12 act -3, DAX1 inh-2 2, AHR act 4 and hgDAF12 agonist 0.
For C#CCSc1nnnn1-c1ccc(Br)c(C)c1 the results were DAX1 inh-1 0, ssDAF12 agonist 0, hcDAF-12 act 10*, DAX1 inh-2 -1, AHR act 21, hgDAF12 agonist 4, LXRb hcDAF ctr 0 and hcDAF12 conf 5.
For CCCC(=O)Nc1cccc(-c2nc3cc(C)c(C)cc3o2)c1 the results were DAX1 inh-1 4.3*, ssDAF12 agonist 0, hcDAF-12 act 7.2*, DAX1 inh-2 1, AHR act 29, hgDAF12 agonist 7, LXRb hcDAF ctr 1 and hcDAF12 conf 4.
For COc1ccc(/C=[N+](\[O-])C2N(c3ccccc3)C(=S)SC2(C)C)cc1OC (stereo not drawn) the results were DAX1 inh-1 0, ssDAF12 agonist -1, hcDAF-12 act 9.3*, DAX1 inh-2 2, AHR act -2, hgDAF12 agonist 3, LXRb hcDAF ctr 0 and hcDAF12 conf 0.
Screening COc1cccc(-c2ccc(NC(=O)C3CCCN(Cc4cc(C)[nH]n4)C3)cc2)c1 (stereo not drawn) returned DAX1 inh-1 0, ssDAF12 agonist -1, hcDAF-12 act 7.0*, DAX1 inh-2 0, AHR act 38, hgDAF12 agonist 3, LXRb hcDAF ctr 0 and hcDAF12 conf 0.
Screening Cn1cccc1/C=C1\Cc2ccccc2C1=O returned DAX1 inh-1 3.9*, ssDAF12 agonist 1.7*, hcDAF-12 act 12*, DAX1 inh-2 4.3*, AHR act 6, hgDAF12 agonist 19*, LXRb hcDAF ctr 2 and hcDAF12 conf 9.4*.
`CCN1CCN(c2nc(-c3ccncc3)nc3ccccc23)CC1` gave AHR act 7.
CCOC(=O)C1CCCN(C(=O)Cc2c(C(=O)O)[nH]c3ccccc23)C1 (stereo not drawn) was read as DAX1 inh-1 0, ssDAF12 agonist 0, hcDAF-12 act 6.8*, DAX1 inh-2 1, AHR act 3, hgDAF12 agonist 0, LXRb hcDAF ctr 0 and hcDAF12 conf 3.
For C[C@H](CO)N1C[C@H](C)[C@@H](CN(C)S(=O)(=O)c2ccccc2)OCc2cnnn2CCCC1=O the results were DAX1 inh-1 0, ssDAF12 agonist 0, hcDAF-12 act -1, DAX1 inh-2 2 and hgDAF12 agonist 0.
`O=C(/C=C/Nc1ccc(F)c(Cl)c1)c1ccco1` gave DAX1 inh-1 1, ssDAF12 agonist 1.7*, hcDAF-12 act 8.8*, DAX1 inh-2 4, AHR act 11, hgDAF12 agonist 9, LXRb hcDAF ctr 1 and hcDAF12 conf 12*.
For Cc1ccc(/C(O)=C2\C(=O)C(=O)N(Cc3cccnc3)C2c2ccccc2[N+](=O)[O-])cc1 (stereo not drawn) the results were DAX1 inh-1 2, ssDAF12 agonist 1.7*, hcDAF-12 act 9.7*, DAX1 inh-2 0, AHR act 38, hgDAF12 agonist 13*, LXRb hcDAF ctr 0 and hcDAF12 conf 6.8*.
For CCOC(=O)c1cc(-c2ccccc2)nc2ccc(C)cc12 the results were DAX1 inh-1 0, ssDAF12 agonist 0, hcDAF-12 act 0, DAX1 inh-2 4, AHR act 2 and hgDAF12 agonist 2.
`CCCCCCCCN1C(=O)[C@@H](CC(=O)NCCCCc2ccccc2)C[C@@]2(C(=O)OC)C1=C[C@H](C(C)(C)C)O[C@@H]2C` gave DAX1 inh-1 0, ssDAF12 agonist -1, hcDAF-12 act -2 and hgDAF12 agonist 1.
Screening N#CC1(c2ccccc2)CCCN1C(=O)c1ccccc1Br (stereo not drawn) returned DAX1 inh-1 0, ssDAF12 agonist 0, hcDAF-12 act 10*, DAX1 inh-2 0, AHR act 3, hgDAF12 agonist -1, LXRb hcDAF ctr 0 and hcDAF12 conf 2.
`COc1ccc(OC)c(NC(=O)c2cccnc2)c1` gave DAX1 inh-1 0, ssDAF12 agonist -1, hcDAF-12 act -3, DAX1 inh-2 1, AHR act 7 and hgDAF12 agonist -2.
`O=C(/C=C\Nc1cccc(F)c1)c1cccs1` gave DAX1 inh-1 3.6*, ssDAF12 agonist 1.5*, hcDAF-12 act 9.8*, DAX1 inh-2 3, AHR act 37, hgDAF12 agonist 8, LXRb hcDAF ctr 2 and hcDAF12 conf 18*.
For CCCCN(C(=O)C1=COCCO1)c1c(N)n(CCCC)c(=O)[nH]c1=O the results were DAX1 inh-1 1, ssDAF12 agonist -1, hcDAF-12 act 0, DAX1 inh-2 0, AHR act 2 and hgDAF12 agonist 1.

High-throughput results deposited in PubChem by The Scripps Research Institute Molecular Screening Center.
